# Measured values reported in PubChem BioAssay (EPA / NIEHS).
# Results filed as inconclusive are left out. Activity calls are given as the source filed them. The calls were made as follows, unless noted: active = hit-call score of the fitted dose curve at least 0.9, where 1 is the maximum; inactive = score below 0.9.
# What was measured:
# [1] = biological target: human Retinoid X Receptor beta (RXRb), RXRB (gene 6257) (UniProt P28702); experiment: ATG_RXRb_TRANS: Attagene TRANS-FACTORIAL HepG2 Assay for human Retinoid X Receptor beta (RXRb) (AID 2283013; active = hit-call score of the fitted dose curve at least 0.9, where 1 is the maximum)
# In short: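 Read-out: reporter mRNA induction via RT-PCR plus capillary electrophoresis fluorescence, analysed as signal increase relative to DMSO. Cells were human HepG2, transiently transfected with GAL4-UAS reporter constructs and chimeric receptor-Gal4 fusions, dosed for 24 h.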
# [2] = biological target: human Thyroid Receptor alpha (THRa1), THRA (gene 7067) (UniProt P10827); experiment: ATG_THRa1_TRANS: Attagene TRANS-FACTORIAL HepG2 Assay for human Thyroid Receptor alpha (THRa1) (AID 2283014; active = hit-call score of the fitted dose curve at least 0.9, where 1 is the maximum)
# In short: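 HepG2 cells transiently transfected with multiplexed GAL4-UAS reporter units for exogenous chimeric THRa1-Gal4; reporter mRNA measured 24 h after dosing by RT-PCR, 6-FAM labelling, HpaI digestion and capillary electrophoresis. Gain-of-signal fitted versus DMSO baseline.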
# [3] = read-out: E-selectin (Homo sapiens) (UniProt P16581); experiment: BSK_3C_Eselectin: BioMAP Diversity Plus: 3C Assay for Eselectin Biomarker Activity (AID 2283015); details: primary human endothelial cells (HUVEC); actives raise or lower the signal;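 also: cell surface E-selectin protein quantified by ELISA 24 h after dosing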
# In short: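 Primary human umbilical vein endothelial cells (3C system) were dosed with chemical and cell-surface E-selectin measured by ELISA 24 h later. Bidirectional curve fitting used DMSO as negative control and baseline.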
# [4] = read-out: Interleukin-1 alpha (IL1a), IL1A (gene 3552); experiment: BSK_BE3C_IL1a: BioMAP Diversity Plus: BE3C Assay for Interleukin-1 alpha (IL1a) Biomarker Activity (AID 2283016); details: primary human bronchial epithelial cells; actives raise or lower the signal
# In short: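 ELISA read-out of IL-1a from human lung bronchial epithelial primary cells, 24 h post-dose. Gain or loss of signal fitted relative to DMSO negative control.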
# [5] = read-out: Monocyte Chemoattractant Protein-1 (MCP1), CCL2 (gene 6347); experiment: BSK_3C_MCP1: BioMAP Diversity Plus: 3C Assay for Monocyte Chemoattractant Protein-1 (MCP1) Biomarker Activity (AID 2283017); details: primary human endothelial cells (HUVEC); actives raise or lower the signal
# In short: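 Primary human umbilical vein endothelial cells (3C system) were exposed to test chemical for 24 h, after which MCP-1 was quantified by ELISA. Activity was fitted bidirectionally against DMSO as negative control and baseline.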
# [6] = read-out: Monocyte Chemoattractant Protein-1 (MCP1), CCL2 (gene 6347); experiment: BSK_4H_MCP1: BioMAP Diversity Plus: 4H Assay for Monocyte Chemoattractant Protein-1 (MCP1) Biomarker Activity (AID 2283018); details: primary human endothelial cells (HUVEC); actives raise or lower the signal
# In short: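 HUVEC primary cells, 24 h post-dose, MCP-1 by ELISA. Gain or loss of signal fitted bidirectionally vs DMSO baseline. Cytotoxicity: SRB stain (0.1% after 10% TCA fixation), read 560 nm, parallel cultures.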
# [7] = read-out: Human Leukocyte Antigen - DR isotype (HLADR), HLA-DRA (gene 3122); experiment: BSK_3C_HLADR: BioMAP Diversity Plus: 3C Assay for Human Leukocyte Antigen - DR isotype (HLADR) Biomarker Activity (AID 2283019); details: primary human endothelial cells (HUVEC); actives raise or lower the signal;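 also: ELISA of cell-surface HLA-DR on HUVEC 24 h after dosing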
# In short: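 Primary human umbilical vein endothelial cells (3C system) were dosed with compound and cell-surface HLA-DR was quantified by ELISA at 24 h. Activity was fitted bidirectionally against DMSO as negative control and baseline.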
# [8] = read-out: Interleukin-8 (IL8), CXCL8 (gene 3576); experiment: BSK_3C_IL8: BioMAP Diversity Plus: 3C Assay for Interleukin-8 (IL8) Biomarker Activity (AID 2283020); details: primary human endothelial cells (HUVEC); actives raise or lower the signal
# In short: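 HUVEC, 3C stimulation; 24 h compound exposure; IL-8 read by ELISA; gain or loss of signal fitted relative to DMSO control.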
# [9] = read-out: Monokine induced gamma interferon (MIG), CXCL9 (gene 4283); experiment: BSK_3C_MIG: BioMAP Diversity Plus: 3C Assay for Monokine induced gamma interferon (MIG) Biomarker Activity (AID 2283021); details: primary human endothelial cells (HUVEC); actives raise or lower the signal
# In short: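 HUVEC, 3C system; 24 h chemical exposure; MIG by ELISA; bidirectional fit vs DMSO baseline.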
# [10] = biological target: human Vitamin D Receptor (VDR), VDR (gene 7421) (UniProt P11473); experiment: ATG_VDR_TRANS: Attagene TRANS-FACTORIAL HepG2 Assay for human Vitamin D Receptor (VDR) (AID 2283022; active = hit-call score of the fitted dose curve at least 0.9, where 1 is the maximum)
# In short: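 HepG2 cells were transiently transfected with multiple GAL4-UAS reporter units, so signal reflects exogenous chimeric receptor-Gal4 activity. After 24 h compound exposure, reporter mRNA was measured by RT-PCR, fluorescent labelling and capillary electrophoresis, fitted for gain of signal versus DMSO.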
# [11] = BSK_3C_SRB: Viability Assessment in the BioMAP Diversity Plus: 3C Assay (AID 2283023); details: primary human endothelial cells (HUVEC);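 also: fitted both ways against DMSO so a hit may be signal rise or drop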
# In short: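 Primary human umbilical vein endothelial cells in the 3C system were read 24 h after compound dosing. Total protein was stained with 0.1% sulforhodamine B after 10% TCA fixation and read at 560 nm, with bidirectional fitting against DMSO as baseline.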
# [12] = read-out: Matrix Metallopeptidase 1 (MMP1), MMP1 (gene 4312); experiment: BSK_BE3C_MMP1: BioMAP Diversity Plus: BE3C Assay for Matrix Metallopeptidase 1 (MMP1) Biomarker Activity (AID 2283024); details: primary human bronchial epithelial cells; actives raise or lower the signal
# In short: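 ELISA read-out of MMP1 in human lung bronchial epithelial primary cultures, 24 h post-dose; bidirectional curve fit vs DMSO baseline, gain or loss of signal scored.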
# [13] = BSK_3C_Vis: BioMAP Diversity Plus: 3C Assay for Morphology Visualization (AID 2283025); details: primary human endothelial cells (HUVEC);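 also: fitted both ways so gain or loss versus DMSO counts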
# In short: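 HUVEC, 3C system; light microscopy of morphology at 24 h post-dose. Bidirectional fit vs DMSO baseline. Secondary readout, background-control function.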
# [14] = read-out: Pselectin, SELP (gene 6403); experiment: BSK_4H_Pselectin: BioMAP Diversity Plus: 4H Assay for Pselectin Biomarker Activity (AID 2283026); details: primary human endothelial cells (HUVEC); actives raise or lower the signal
# In short: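 HUVEC, 24 h chemical exposure; P-selectin read by ELISA. Bidirectional curve fit vs DMSO baseline; gain or loss of signal scored.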
# [15] = BSK_BE3C_SRB: Viability Assessment in the BioMAP Diversity Plus: BE3C Assay (AID 2283028); details: primary human bronchial epithelial cells
# In short: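 Human primary bronchial epithelial cells were exposed to test chemicals for 24 h. Total protein in parallel cultures was then measured by staining with 0.1% sulforhodamine B after 10% TCA fixation, with absorbance read at 560 nm. Activity was fitted bidirectionally against DMSO.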
# [16] = read-out: Thrombomodulin, THBD (gene 7056); experiment: BSK_3C_Thrombomodulin: BioMAP Diversity Plus: 3C Assay for Thrombomodulin Biomarker Activity (AID 2283029); details: primary human endothelial cells (HUVEC); actives raise or lower the signal
# In short: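 HUVEC, 3C conditions; compound 24 h; thrombomodulin by ELISA; bidirectional curve fit vs DMSO baseline; parallel SRB total-protein staining for cytotoxicity.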
# [17] = read-out: Urokinase-type plasminogen activator receptor (uPAR), PLAUR (gene 5329); experiment: BSK_4H_uPAR: BioMAP Diversity Plus: 4H Assay for Urokinase-type plasminogen activator receptor (uPAR) Biomarker Activity (AID 2283030); details: primary human endothelial cells (HUVEC); actives raise or lower the signal
# In short: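 Primary human umbilical vein endothelial cells were exposed to chemical for 24 h before cell-surface uPAR was quantified by ELISA. Activity was fitted bidirectionally against the DMSO negative control baseline.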
# [18] = read-out: Vascular endothelial growth factor receptor 2 (Homo sapiens) (UniProt P35968); experiment: BSK_4H_VEGFRII: BioMAP Diversity Plus: 4H Assay for Vascular endothelial growth factor receptor 2 (VEGFR2) Biomarker Activity (AID 2283031); details: primary human endothelial cells (HUVEC); actives raise or lower the signal
# In short: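 Primary human umbilical vein endothelial cells in the BioMAP 4H system were dosed with test chemical, and 24 h later VEGFRII was measured by ELISA. Activity was fitted bidirectionally against DMSO as negative control and baseline.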
# [19] = biological target: Retinoic acid receptor RXR-alpha (Homo sapiens) (UniProt P19793); experiment: ATG_RXRa_TRANS: Attagene TRANS-FACTORIAL HepG2 Assay for human Retinoid X Receptor alpha (RXRa) (AID 2283012; active = hit-call score of the fitted dose curve at least 0.9, where 1 is the maximum)
# In short: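 Read-out: fluorescent reporter-transcript fragments quantified by capillary electrophoresis after RT-PCR. Transiently transfected HepG2 cells carrying GAL4-UAS reporters and NR-GAL4 chimeras were exposed to chemical for 24 h; activity scored as increase over DMSO.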
# [20] = BSK_4H_SRB: Viability Assessment in the BioMAP Diversity Plus: 4H Assay (AID 2283027); details: primary human endothelial cells (HUVEC);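 also: cells exposed to compound for 24 h before staining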
# In short: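 Cytotoxicity readout: sulforhodamine B (0.1%) staining of total protein after 10% TCA fixation, measured at 560 nm in human umbilical vein endothelium at 24 h. DMSO set the baseline; fitting was bidirectional.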
# human Vitamin D Receptor (VDR), VDR (gene 7421), sequence (P11473 whole entry, looked up, the tested form may be a part): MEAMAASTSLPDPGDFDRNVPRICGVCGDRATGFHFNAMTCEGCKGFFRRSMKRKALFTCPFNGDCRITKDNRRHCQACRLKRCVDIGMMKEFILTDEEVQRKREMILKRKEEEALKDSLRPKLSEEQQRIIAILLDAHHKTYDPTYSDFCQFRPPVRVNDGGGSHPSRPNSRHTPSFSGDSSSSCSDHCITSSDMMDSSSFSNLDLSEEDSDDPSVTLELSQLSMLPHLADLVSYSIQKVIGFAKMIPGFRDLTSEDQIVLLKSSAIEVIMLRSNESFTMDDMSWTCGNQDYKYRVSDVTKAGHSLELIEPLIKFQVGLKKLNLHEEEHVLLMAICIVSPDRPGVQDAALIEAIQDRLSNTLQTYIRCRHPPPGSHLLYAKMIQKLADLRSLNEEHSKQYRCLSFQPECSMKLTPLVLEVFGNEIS
# E-selectin (Homo sapiens), sequence (P16581 whole entry, looked up): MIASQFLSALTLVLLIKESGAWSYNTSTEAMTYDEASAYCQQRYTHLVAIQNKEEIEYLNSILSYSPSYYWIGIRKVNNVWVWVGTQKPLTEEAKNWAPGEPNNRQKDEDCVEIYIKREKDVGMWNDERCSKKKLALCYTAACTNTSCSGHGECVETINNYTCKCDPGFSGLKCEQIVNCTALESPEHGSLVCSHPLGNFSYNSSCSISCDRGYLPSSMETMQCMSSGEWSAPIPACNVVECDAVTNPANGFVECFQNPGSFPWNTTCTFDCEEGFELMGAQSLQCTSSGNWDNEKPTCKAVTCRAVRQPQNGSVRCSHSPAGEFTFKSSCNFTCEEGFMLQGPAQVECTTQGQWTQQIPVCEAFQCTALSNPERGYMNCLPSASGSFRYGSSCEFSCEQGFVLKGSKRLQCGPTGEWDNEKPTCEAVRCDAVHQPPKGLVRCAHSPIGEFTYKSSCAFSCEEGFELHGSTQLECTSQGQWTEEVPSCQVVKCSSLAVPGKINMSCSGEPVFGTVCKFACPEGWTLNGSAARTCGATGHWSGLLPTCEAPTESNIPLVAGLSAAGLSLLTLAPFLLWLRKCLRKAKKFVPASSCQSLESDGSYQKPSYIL
# human Retinoid X Receptor beta (RXRb), RXRB (gene 6257), sequence (P28702 whole entry, looked up, the tested form may be a part): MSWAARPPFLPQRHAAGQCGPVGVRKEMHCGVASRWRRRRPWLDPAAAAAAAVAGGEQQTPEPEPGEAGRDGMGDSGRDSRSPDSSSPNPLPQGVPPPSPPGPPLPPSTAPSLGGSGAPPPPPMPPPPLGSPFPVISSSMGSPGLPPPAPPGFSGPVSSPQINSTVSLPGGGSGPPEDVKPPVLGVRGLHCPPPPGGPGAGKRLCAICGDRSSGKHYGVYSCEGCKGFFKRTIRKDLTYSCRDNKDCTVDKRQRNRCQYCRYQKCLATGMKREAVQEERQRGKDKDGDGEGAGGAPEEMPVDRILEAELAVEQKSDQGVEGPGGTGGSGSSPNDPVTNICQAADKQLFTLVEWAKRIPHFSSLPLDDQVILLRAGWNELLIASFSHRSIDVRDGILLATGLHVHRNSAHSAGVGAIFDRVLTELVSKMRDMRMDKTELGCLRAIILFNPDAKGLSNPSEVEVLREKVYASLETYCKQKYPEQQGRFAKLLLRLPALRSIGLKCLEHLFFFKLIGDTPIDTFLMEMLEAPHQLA
# human Thyroid Receptor alpha (THRa1), THRA (gene 7067), sequence (P10827 whole entry, looked up, the tested form may be a part): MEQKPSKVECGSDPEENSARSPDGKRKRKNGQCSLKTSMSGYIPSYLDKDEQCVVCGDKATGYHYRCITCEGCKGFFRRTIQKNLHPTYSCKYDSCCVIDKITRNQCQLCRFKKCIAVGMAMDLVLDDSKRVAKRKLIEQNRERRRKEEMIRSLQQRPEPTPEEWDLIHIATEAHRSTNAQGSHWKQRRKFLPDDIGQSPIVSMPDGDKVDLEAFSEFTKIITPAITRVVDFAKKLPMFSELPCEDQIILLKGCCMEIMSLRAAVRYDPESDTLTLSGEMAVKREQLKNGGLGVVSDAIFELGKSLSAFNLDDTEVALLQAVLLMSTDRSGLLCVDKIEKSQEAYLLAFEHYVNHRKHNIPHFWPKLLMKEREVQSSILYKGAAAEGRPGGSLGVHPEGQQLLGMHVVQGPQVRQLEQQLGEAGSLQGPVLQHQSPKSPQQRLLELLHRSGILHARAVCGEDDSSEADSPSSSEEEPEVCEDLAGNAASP
# Retinoic acid receptor RXR-alpha (Homo sapiens), sequence (P19793 whole entry, looked up, the tested form may be a part): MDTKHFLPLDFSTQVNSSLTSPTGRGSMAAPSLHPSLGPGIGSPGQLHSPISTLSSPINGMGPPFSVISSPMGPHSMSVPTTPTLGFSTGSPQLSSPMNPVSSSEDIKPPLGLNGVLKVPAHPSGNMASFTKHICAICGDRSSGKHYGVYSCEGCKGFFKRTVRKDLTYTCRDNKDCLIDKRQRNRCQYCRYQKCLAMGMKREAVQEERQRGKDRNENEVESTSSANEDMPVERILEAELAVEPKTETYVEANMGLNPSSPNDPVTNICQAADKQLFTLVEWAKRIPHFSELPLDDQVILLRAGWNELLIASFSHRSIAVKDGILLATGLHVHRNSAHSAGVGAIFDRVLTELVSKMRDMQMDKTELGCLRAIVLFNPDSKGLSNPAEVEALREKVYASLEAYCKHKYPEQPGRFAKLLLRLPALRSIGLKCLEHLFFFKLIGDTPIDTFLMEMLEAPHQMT
smiles,measurement,setting,value
CC(C)COC(=O)CCCCC(=O)OCC(C)C,outcome,[1],inactive
same,outcome,[2],inactive
same,outcome,[3],inactive
same,outcome,[4],inactive
same,outcome,[5],inactive
same,outcome,[6],inactive
same,outcome,[7],inactive
same,outcome,[8],inactive
same,outcome,[9],inactive
same,outcome,[10],inactive
same,outcome,[11],inactive
same,outcome,[12],inactive
same,outcome,[13],inactive
same,outcome,[14],inactive
same,outcome,[15],inactive
same,outcome,[16],inactive
same,outcome,[17],inactive
same,outcome,[18],inactive
O=C(NS(=O)(=O)/C=C/c1cccs1)c1ccc(F)cc1Br,outcome,[19],inactive
same,outcome,[2],inactive
same,outcome,[3],inactive
same,outcome,[4],inactive
same,outcome,[5],inactive
same,outcome,[6],inactive
same,outcome,[7],inactive
same,outcome,[8],inactive
same,outcome,[9],inactive
same,outcome,[10],inactive
same,outcome,[11],inactive
same,AC50,[12],1.31 µM (active)
same,outcome,[13],inactive
same,outcome,[14],inactive
same,outcome,[20],inactive
same,outcome,[15],inactive
same,outcome,[16],inactive
same,outcome,[17],inactive
same,outcome,[18],inactive
COC(=O)CCC(=O)OC,outcome,[3],inactive
same,outcome,[4],inactive
same,outcome,[5],inactive
same,outcome,[6],inactive
same,outcome,[7],inactive
same,outcome,[8],inactive
same,outcome,[9],inactive
same,outcome,[11],inactive
same,outcome,[12],inactive
same,outcome,[13],inactive
same,outcome,[14],inactive
same,outcome,[20],inactive
same,outcome,[15],inactive
same,outcome,[16],inactive
same,outcome,[17],inactive
same,outcome,[18],inactive
CC(=O)S[C@H](C(=O)N[C@H]1Cc2ccccc2[C@H]2CCC[C@@H](C(=O)O)N2C1=O)C(C)C,outcome,[3],inactive
same,outcome,[4],inactive
same,outcome,[5],inactive
same,outcome,[6],inactive
same,outcome,[7],inactive
same,outcome,[8],inactive
same,outcome,[9],inactive
same,outcome,[11],inactive
same,outcome,[12],inactive
same,outcome,[13],inactive
same,outcome,[14],inactive
same,outcome,[15],inactive
same,outcome,[16],inactive
same,outcome,[17],inactive
same,outcome,[18],inactive
CN(C)CCCN(C)CCCN(C)C,AC50,[1],23.8 µM (active)
same,outcome,[3],inactive
same,outcome,[4],inactive
same,outcome,[5],inactive
same,outcome,[6],inactive
same,outcome,[7],inactive
same,outcome,[8],inactive
same,outcome,[9],inactive
same,outcome,[11],inactive
same,outcome,[12],inactive
same,outcome,[13],inactive
same,outcome,[14],inactive
same,outcome,[15],inactive
same,outcome,[16],inactive
same,outcome,[17],inactive
same,outcome,[18],inactive
O=C(O)CC(O)(CC(=O)O)C(=O)O,outcome,[3],inactive
same,outcome,[4],inactive
same,outcome,[5],inactive
same,outcome,[6],inactive
same,outcome,[7],inactive
same,outcome,[8],inactive
same,outcome,[9],inactive
same,outcome,[11],inactive
same,outcome,[12],inactive
same,outcome,[13],inactive
same,outcome,[14],inactive
same,outcome,[20],inactive
same,outcome,[15],inactive
same,outcome,[16],inactive
same,outcome,[17],inactive
same,outcome,[18],inactive
CC(C)c1cccc(C(C)C)c1NC(=O)NS(=O)(=O)c1cc(C(C)(C)O)co1,outcome,[3],inactive
same,outcome,[4],inactive
same,outcome,[5],inactive
same,outcome,[6],inactive
same,outcome,[7],inactive
same,outcome,[8],inactive
same,outcome,[9],inactive
same,outcome,[10],inactive
same,outcome,[11],inactive
same,outcome,[12],inactive
same,outcome,[13],inactive
same,outcome,[14],inactive
same,outcome,[15],inactive
same,outcome,[16],inactive
same,outcome,[17],inactive
same,outcome,[18],inactive
O=C(O)c1[nH]n(-c2ccc(S(=O)(=O)O)cc2)c(=O)c1N=Nc1ccc(S(=O)(=O)O)cc1,outcome,[3],inactive
same,outcome,[4],inactive
same,outcome,[5],inactive
same,outcome,[6],inactive
same,outcome,[7],inactive
same,outcome,[8],inactive
same,outcome,[9],inactive
same,outcome,[10],inactive
same,outcome,[11],inactive
same,outcome,[12],inactive
same,outcome,[13],inactive
same,outcome,[14],inactive
same,outcome,[15],inactive
same,outcome,[16],inactive
same,outcome,[17],inactive
same,outcome,[18],inactive
